Giardia FBPA inh: inhibitors of Giardia lamblia fructose-1,6-bisphosphate aldolase. purified Giardia FBPA. Potency, µM (top dose mostly 59.6 µM), for the others: at the top dose activity, negative = inhibition, most hits filed as inhibitors. 290,000 compounds, 0.71% hits. AID 2451; note: potency is the fitted concentration of half-maximal effect; % is set by controls: 0 for no effect and ±100 for the full control effect; nearly all actives have a fitted effect of over 55% in size
Target sequence (A8B2U2 whole entry, looked up): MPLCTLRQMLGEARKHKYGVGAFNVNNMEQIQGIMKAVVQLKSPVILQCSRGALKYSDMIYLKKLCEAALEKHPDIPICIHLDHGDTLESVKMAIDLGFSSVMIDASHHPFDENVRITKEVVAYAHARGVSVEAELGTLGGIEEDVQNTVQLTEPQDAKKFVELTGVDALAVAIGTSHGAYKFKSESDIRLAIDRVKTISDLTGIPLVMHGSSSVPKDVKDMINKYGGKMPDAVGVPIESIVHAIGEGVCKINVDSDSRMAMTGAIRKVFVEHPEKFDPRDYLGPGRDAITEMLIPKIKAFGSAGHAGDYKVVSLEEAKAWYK
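Giardia FBPA (40 nM reagent) was preincubated 10 min at RT with compound (up to 57.5 uM final), then substrate plus GAPDH/TPI/NAD/arsenate coupling system with diaphorase/resazurin was added; resorufin fluorescence (525/598 nm) was read after 20 min.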
Pf growth 96h: P. falciparum growth inhibition at 96 hours | P. falciparum luciferase reporter growth, 96 h | Potency, µM (series often up to 28.7 µM), for the others: top-dose activity change, negative = inhibition, most hits filed as inhibitors | 320,000 compounds, 6.9% hits; note: potency is the fitted concentration of half-maximal effect; % is set by controls: 0 for no effect and ±100 for the full control effect
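Two-generation exposure (96 h) targets delayed-death phenotype. Reporter parasites carrying integrated firefly luciferase, in red cells at 2% hematocrit and 0.05% parasitemia final, kept at 37 C, 5% CO2; luminescence loss indicates inhibition.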
Pf growth 48h: P. falciparum growth inhibition at 48 hours (one generation) | P. falciparum luciferase growth in erythrocytes, 48 h | Potency, µM (series often up to 28.7 µM), without a hit: top-dose activity change, negative = inhibition, actives largely listed as inhibitors | 310,000 compounds, 5.9% hits | AID 504832; note: potency is the fitted concentration of half-maximal effect; % is set by controls: 0 for no effect and ±100 for the full control effect
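Compounds are pin-transferred into medium, infected erythrocytes (2% hematocrit, 0.1% parasitemia final) are added, and plates sit one parasite generation at 37 C in 5% CO2. Detection reagent is then added and luminescence measured.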
CHX counter: counter-screen for Shiga toxin inhibitors: cycloheximide protein synthesis inhibition. max response, %. cell reporter, cycloheximide protein synthesis inhibition counterscreen. 300,000 compounds, 12% hits; in the data active = max response mostly above about 13%, no sharp cut-off; inactive = mostly below about 14%; note: read at 38.3 µM for the half of the compounds with a filed dose; 0% is about no effect
Shiga toxin inh: inhibitors of Shiga toxin in Vero cells; Vero cells, Shiga toxin protein synthesis inhibition reporter; 290,000 compounds, 9.2% hits; inhibition, % at 38.7 µM; in the data active = inhibition mostly above about 28%, no sharp cut-off; inactive = mostly below about 43%; note: 0% is about no effect
NS1 inh: influenza NS1 inhibition; Potency, µM (series often up to 46.1 µM), without a hit: at the highest dose activity, positive = more growth; 270,000 compounds, 0.4% hits; AID 2326; calls by dose curve; note: potency is the fitted concentration of half-maximal effect; actives are rising curves; nearly all actives have a fitted effect of over 50% in size
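Growth recovery, yeast-based: influenza A NS1 expressed in S. cerevisiae causes slow growth, and suppressors are detected by OD600. The parent strain without NS1 is used as positive control.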
* = called active by the depositor; i = inactive; ? = inconclusive; · = no result given; [ ] = another dose, or the depositor's remark. The list is not random: actives were taken first. Their share in the collection is about 21%. Unless noted, calls come from the whole dose curve; as a rule, active = well fitted curve in the direction sought with a large enough effect; inconclusive = small, poorly fitted or top-dose-only effect, or another doubt; inactive = no such curve, though single readings can be large; an effect the other way counts as inactive or inconclusive.

SMILES	Giardia FBPA inh	Pf growth 96h	Pf growth 48h	CHX counter	Shiga toxin inh	NS1 inh
CCOc1ccc(Cl)cc1CNCCCSc1ncccn1	-26.6%	13.1µM*	27.1%	-0.5	-0.9	-8.6%
CO[C@@H]1C=CO[C@]2(C)Oc3c(C)c(O)c4c(O)c(c(C=NN5CCN(C)CC5)c(O)c4c3C2=O)NC(=O)C(C)=CC=C[C@H](C)[C@H](O)[C@H](C)[C@H](O)[C@H](C)[C@H](OC(C)=O)[C@H]1C	-25.3%[21.7 µM]	·	·	·	·	·
N#Cc1ccc(NCCNCC(=O)N2N=CCC2C#N)nc1 (centres undefined)	-18.3%	·	·	0.5	61.5	·
O=C(NN1C(=O)C2C3C=CC(C4CC34)C2C1=O)c1cccc(Cl)c1 (centres undefined)	-0.2%	?	-4.2%	47.6*	132.2*	0.9%
O=C(NC1CCC1)C1CCC(=O)N(Cc2ccccc2F)C1 (centres undefined)	·	?	?	32.1*	8.3	-1.2%
O=C(COc1ccccc1)Nc1cccc(-c2nc3ccccc3[nH]2)c1	-1.9%	-0.4%	4.2%	22.1*	39.0	-56.7%
O=C(O)c1ccc(Cl)cc1Nc1nc2cc(Cl)ccc2o1	1.1%	?	7.9%	10.0	24.7	-25.8%
CCc1c(C)nc(Nc2nc(C)c3ccc(OC)cc3n2)[nH]c1=O	-2.2%	7.38µM*	·	0.5	-11.2	5.7%
N/C(=N\OC(=O)c1ccc(Cl)c([N+](=O)[O-])c1)c1ccccn1	0.9%	?	72.4%	72.3*	140.9*	·
O=C(NCCC1=CCCCC1)Nc1ccc2nsnc2c1	2.4%	46.4%	2.5%	-4.1	-3.5	-1.9%
COc1ccc(NC(C)=O)c(C)c1	1.3%	-18.2%	-0.9%	-2.9	-9.9	·
CC(OC(=O)CC(C)c1ccccc1)C(=O)Nc1ccc(Cl)cn1 (centres undefined)	·	22.2%	?	·	·	·
CCCNc1cc(C)c(C#N)c2nc3ccccc3n12	0.5%	-23.1%	-0.8%	-3.5	-8.5	1.9%
COc1ccc(CC(=O)Nc2ccccc2N2CCCC2)cc1OC	·	-15.7%	?	-4.4	-5.5	10.2%
COc1ccc(C(=O)NC2CCN(CC(=O)Nc3cccc(OC)c3)CC2)cc1	4.4%	?	?	-1.8	·	20.4%
Cc1cc2nc(-c3ccc(SCC(=O)Nc4ccc(S(=O)(=O)N5CCCC5)cc4)nc3)[nH]c2cc1C	-3.7%	?	?	35.9*	81.4*	?
COc1ccccc1N1CCN(C(=O)c2ccc(COc3cccc4c3OC(C)(C)C4)cc2)CC1	·	?	10.4µM*	·	·	·
O=C(c1ccco1)N1N=C(c2ccncc2)CC1(O)C(F)(F)F (centres undefined)	2.5%	5.22µM*	17.6%	-7.0	-10.1	-0.7%
COc1cc(N=CC2=C(O)c3ccccc3C2=O)cc(OC)c1	-8.0%	-105.3%	5.8%	20.0*	63.9*	3.5%
COc1nc(-c2ccccc2)ccc1-c1noc(-c2ccco2)n1	4.9%	11.1%	99.5%	33.6*	70.5*	-9.1%
CN(c1nc2ccccc2[nH]c1=O)C1CCCCC1	3.1%	?	?	9.5	13.1	-8.8%
COc1ccc2oc(=Nc3cc(F)ccc3F)c(C(N)=O)cc2c1	2.1%	9.1%	-10.3%	5.8	-9.4	·
Clc1nc(-c2ccccc2)c2ccccc2n1	-1.3%	?	8.0%	-2.7	-7.6	8.2%
Cc1cccc(C)c1-n1c(C)nn(CC2CC2)c1=O	6.6%	-68.2%	?	-0.9	-7.2	·
Cc1cccc(-c2nc3ccccc3c(=O)n2N)c1	7.1%	19.9%	34.9%	1.1	-5.6	1.2%
SMILES	Giardia FBPA inh	Pf growth 96h	Pf growth 48h	CHX counter	Shiga toxin inh	NS1 inh
COc1ccc(Nc2nc(C)c(-c3ccccc3)s2)cc1	-22.8%	?	11.7%	58.5*	82.2*	-17.9%
Clc1ccc2nc(N3CCCCC3)[nH]c2c1	-18.5%	58.0%	176.4%	37.0*	79.5*	-10.7%
O=C(c1ccc(-c2ccccc2)cc1)N1CCN(c2ncccn2)CC1	-1.4%	10.4µM*	-6.6%	9.0	18.0	-20.5%
Cc1cc(NC(=O)CCC(=O)NNC(=O)c2ccc(C(C)(C)C)cc2)no1	2.9%	-16.1%	162.3%	35.6*	80.0*	0.5%
Nc1ccc(-c2nc3c(Cl)cc(N)cc3[nH]2)cc1	-17.1%	9.28µM*	?	-8.1	-19.9	-1.2%
COc1ccc(S(=O)(=O)N2CCC(C(=O)NCc3ccncc3)CC2)cc1OC	4.2%	22.8%	12.5%	-6.1	1.8	-17.1%
Cc1c(Cl)cccc1NC(=O)COC(=O)c1c2c(nc3ccccc13)CCN(Cc1ccccc1)C2	10.4%	2.94µM*	13.1µM*	1.4	8.2	?
Cc1ccc(NS(=O)(=O)c2ccc(C3CCCCC3)cc2)cc1	-6.6%	1.7%	14.6%	-4.0	-10.5	-36.0%
COc1ccc(-c2cc(C(=O)Nc3cc(C)nn3-c3ccccc3)no2)cc1	8.5%	·	38.9%	39.9*	71.8*	-3.3%
CN=c1scc(C)n1/N=C/c1cc(Br)c(O)c(OC)c1	-9.3%	-9.8%	-23.0%	21.1*	56.1*	3.0%
O=[N+]([O-])c1ccc(C2=NN(CCO)C(=Nc3ccc(OC(F)(F)F)cc3)SC2)cc1	-6.0%	22.1%	2.4%	-3.2	-2.3	-31.2%
CCOc1ccc(CCNC(=O)COC(=O)c2ccc(C)c([N+](=O)[O-])c2)cc1OCC	7.7%	?	27.0%	-2.6	-11.1	1.1%
O=[N+]([O-])c1ccc(Cl)c(S(=O)(=O)n2ccnc2)c1	-10.0%	-4.7%	2.94µM*	-1.2	-6.8	-3.9%
COc1cccc(C(=O)N2CCCC(Nc3ccc(C)c(C)c3)C2)c1 (centres undefined)	·	?	-2.6%	0.1	2.3	-7.6%
O=C(NC(=S)N1CCc2ccccc21)c1ccc(Br)o1	7.0%	?	?	13.8	24.0	-42.2%
COc1cccc(Cn2c(=O)c(C)nc3cnc(Nc4ccccc4)nc32)c1	5.9%	·	·	·	·	·
S=C(NCc1ccc2c(c1)OCO2)Nc1ccc2nsnc2c1	?	10.6%	13.5%	15.2*	36.5	-5.1%
Cc1cc(N2CCN(c3ccccc3)CC2)n2nnnc2n1	4.1%	-4.5%	7.8%	-4.6	-6.6	0.6%
Cc1ccc(C(=O)Nc2cnc3sc(C)nn3c2=O)cc1	5.2%	5.8%	93.1%	37.0*	58.3*	-4.0%
COc1ccccc1C(=O)NC(=O)Cn1nc(C)c([N+](=O)[O-])c1C	·	24.1%	?	·	·	·
O=C(CC12CC3CC(CC(C3)C1)C2)NC(=S)NCc1ccco1	-3.6%	?	13.1µM*	1.8	20.0	-0.5%
CC(=O)c1ccc(N2Cc3ccccc3/C2=N\C(=O)Nc2ccccc2)cc1	4.9%	119.7%	75.8%	27.5*	43.2	12.6%
O=C(Cc1cccs1)NCc1cccc(CNC(=O)Cc2cccs2)c1	0.5%	64.3%	-10.8%	-3.1	-10.6	·
